# Source: PubChem BioAssay
# Active and inactive are the calls of the source.
# Legend:
# [1] = system: PRMT1 (protein arginine N-methyltransferase 1); experiment: PRMT1 binders on small-molecule microarrays, primary screen, biochemical, small-molecule microarray, 635 nm fluorescence (AID 1088); conditions: small-molecule microarray binding, higher = more signal;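 note: binding of Prmt1 protein to compounds spotted on small-molecule microarray slides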
# [2] = yeast growth modulation, basal conditions, primary screen, YJM789 clinical isolate, OD600, 24 h (AID 1089);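 note: growth of clinical yeast isolate S. cerevisiae YJM 789 seeded 1000 cells per well; test concentration not given here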; conditions: S. cerevisiae YJM789 growth, higher = more signal, called active from +8 up or from −8 down
# [3] = fission yeast growth modulation, primary screen, strain 972, OD600, 24 h, no modulator (AID 1090);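 note: basal condition with compound alone and no growth modifier present; test concentration not given here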; conditions: S. pombe 972 growth, higher = more signal, called active from +8 up or from −8 down
# [4] = S. cerevisiae growth modulation with rapamycin, primary screen, strain BY4716, OD600, 96 h (AID 1091); conditions: higher = more signal, called active from +8 up or from −8 down; note: test concentration not given here
# [5] = biological target: Torsin-1A-interacting protein 2 (Homo sapiens) (UniProt Q8NFQ8); experiment: LULL1 binders on small-molecule microarray, primary screen, cell lysate, human LULL1 lysate, 635/667 nm fluorescence (AID 1092); conditions: hLULL1 lysate binding, 635 nm fluorescence, higher = more signal;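 note: probe is lysate of COS7 cells overexpressing human LULL1; score merges per-feature 667 nm fluorescence with signal-to-noise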
# [6] = E. coli growth modulation, two-sided OD650, primary screen, E. coli filamentation project, strain DRC41, 24 h (AID 1093); conditions: OD650, 24 h, higher = more signal, called active from +8 up or from −8 down;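 note: MC1000 strain lacking acrAB efflux and sulA so SOS filamentation is blocked; test concentration not given here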
# [7] = small-molecule microarray binders of probe aLefty2, primary screen, biochemical, biotinylated probe, 635/667 nm fluorescence (AID 1094); conditions: higher = more signal;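 note: score merges spot fluorescence near 667 nm with spot signal-to-noise ratio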
# [8] = system: Noggin (protein binding on small-molecule microarray); experiment: Noggin binders on small-molecule microarray, primary screen, biochemical, 635/667 nm fluorescence (AID 1095); conditions: 635 nm fluorescence, higher = more signal;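 note: score merges 667 nm feature fluorescence with signal to noise over triplicate slides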
# [9] = biological target: Neurogenic locus notch homolog protein 3 (Homo sapiens) (UniProt Q9UM47); experiment: NOTCH3 binders on small-molecule microarray, primary screen, biochemical, 635/667 nm fluorescence (AID 1096); conditions: NOTCH3 binding, 635 nm fluorescence, higher = more signal
# [10] = small-molecule microarray binders of probe aEGFR, primary screen, biochemical, biotinylated probe, 635/667 nm fluorescence (AID 1097); conditions: higher = more signal;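 note: probe is a biotinylated anti-EGFR antibody binding compounds printed on slides; score combines fluorescence near 667 nm and signal to noise of each spot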
# [11] = system: Plasmodium falciparum Sir2 (PF13_0152, Sir2A); experiment: pfSir2 binders on small-molecule microarrays, primary screen, biochemical, small-molecule microarray, 635 nm fluorescence (AID 1098); conditions: small-molecule microarray binding, fluorescence 635 nm; higher = more signal;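 note: score merges spot fluorescence intensity with its signal-to-noise ratio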
# [12] = small-molecule microarray binders of probe aDKK1, primary screen, biochemical, biotinylated probe, 635/667 nm fluorescence (AID 1099); conditions: higher = more signal;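 note: score merges 667nm spot fluorescence with signal to noise across triplicate slides; reference of the scale not given here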
# [13] = small-molecule microarray binders of probe aCHRDL2, primary screen, biochemical, biotinylated probe, 635/667 nm fluorescence (AID 1100); conditions: higher = more signal
# [14] = splicing luciferase reporter signal modulators, primary screen, spliceosome inhibition project, cell-based, HEK293, splice +/- reporter (AID 1101); conditions: luminescence, 24 h, higher = more signal, called active from +8 up or from −8 down;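 note: HEK293 cells carrying a splicing-competent luciferase reporter gene; test concentration not given here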
# [15] = biological target: Fibroblast growth factor 10 (Homo sapiens) (UniProt O15520); experiment: FGF10 binders on small-molecule microarrays, primary screen, biochemical, small-molecule microarray, 635 nm fluorescence (AID 1102); conditions: FGF10 binding, fluorescence 635 nm, higher = more signal
# [16] = system: glycogen synthase kinase-3 (GSK3A per assay name; protocol says GSK3B); experiment: GSK3 binders on small-molecule microarrays, primary screen, biochemical, small-molecule microarray, 635 nm fluorescence, GSK3A (AID 1103); conditions: small-molecule microarray binding, fluorescence 635 nm; higher = more signal; note: the record names both GSK3A and GSK3B
# [17] = biological target: Epidermal growth factor receptor (Homo sapiens) (UniProt P00533); experiment: EGFR binders on small-molecule microarrays, primary screen, biochemical, small-molecule microarray, 635 nm fluorescence (AID 1104); conditions: EGFR binding, higher = more signal;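 note: score merges 667 nm emission intensity with spot signal to noise over triplicate slides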
# [18] = biological target: Follistatin-related protein 3 (Homo sapiens) (UniProt O95633); experiment: FSTL3 binders on small-molecule microarrays, primary screen, biochemical, small-molecule microarray, 635 nm fluorescence (AID 1105); conditions: FSTL3 binding, higher = more signal;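 note: score merges emission near 667 nm and signal to noise per printed spot across three slides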
# [19] = biological target: Dickkopf-related protein 1 (Homo sapiens) (UniProt O94907); experiment: DKK1 binders on small-molecule microarrays, primary screen, biochemical, small-molecule microarray, 635 nm fluorescence scan (AID 1106); conditions: DKK1 binding, higher = more signal;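 note: score merges emission near 667 nm with signal to noise over three replicate slides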
# [20] = system: Inhibin beta A chain (activin A); experiment: INHBA (activin A) binders on microarrays, primary screen, biochemical, small-molecule microarray, 635 nm fluorescence scan (AID 1107); conditions: small-molecule microarray binding, higher = more signal;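 note: mouse activin A protein probed at 4.33 µg/mL on printed slides; score merges bound-protein fluorescence near 667 nm with spot signal-to-noise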
# Dickkopf-related protein 1 (Homo sapiens), sequence (O94907 whole entry, looked up): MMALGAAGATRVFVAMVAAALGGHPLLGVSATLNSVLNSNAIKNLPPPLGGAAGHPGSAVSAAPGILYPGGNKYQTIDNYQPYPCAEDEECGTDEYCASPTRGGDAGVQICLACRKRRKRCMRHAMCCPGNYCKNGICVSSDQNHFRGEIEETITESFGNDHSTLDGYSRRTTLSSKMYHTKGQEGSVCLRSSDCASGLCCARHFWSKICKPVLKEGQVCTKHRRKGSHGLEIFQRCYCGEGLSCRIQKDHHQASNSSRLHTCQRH
# Neurogenic locus notch homolog protein 3 (Homo sapiens), sequence (Q9UM47 whole entry, looked up): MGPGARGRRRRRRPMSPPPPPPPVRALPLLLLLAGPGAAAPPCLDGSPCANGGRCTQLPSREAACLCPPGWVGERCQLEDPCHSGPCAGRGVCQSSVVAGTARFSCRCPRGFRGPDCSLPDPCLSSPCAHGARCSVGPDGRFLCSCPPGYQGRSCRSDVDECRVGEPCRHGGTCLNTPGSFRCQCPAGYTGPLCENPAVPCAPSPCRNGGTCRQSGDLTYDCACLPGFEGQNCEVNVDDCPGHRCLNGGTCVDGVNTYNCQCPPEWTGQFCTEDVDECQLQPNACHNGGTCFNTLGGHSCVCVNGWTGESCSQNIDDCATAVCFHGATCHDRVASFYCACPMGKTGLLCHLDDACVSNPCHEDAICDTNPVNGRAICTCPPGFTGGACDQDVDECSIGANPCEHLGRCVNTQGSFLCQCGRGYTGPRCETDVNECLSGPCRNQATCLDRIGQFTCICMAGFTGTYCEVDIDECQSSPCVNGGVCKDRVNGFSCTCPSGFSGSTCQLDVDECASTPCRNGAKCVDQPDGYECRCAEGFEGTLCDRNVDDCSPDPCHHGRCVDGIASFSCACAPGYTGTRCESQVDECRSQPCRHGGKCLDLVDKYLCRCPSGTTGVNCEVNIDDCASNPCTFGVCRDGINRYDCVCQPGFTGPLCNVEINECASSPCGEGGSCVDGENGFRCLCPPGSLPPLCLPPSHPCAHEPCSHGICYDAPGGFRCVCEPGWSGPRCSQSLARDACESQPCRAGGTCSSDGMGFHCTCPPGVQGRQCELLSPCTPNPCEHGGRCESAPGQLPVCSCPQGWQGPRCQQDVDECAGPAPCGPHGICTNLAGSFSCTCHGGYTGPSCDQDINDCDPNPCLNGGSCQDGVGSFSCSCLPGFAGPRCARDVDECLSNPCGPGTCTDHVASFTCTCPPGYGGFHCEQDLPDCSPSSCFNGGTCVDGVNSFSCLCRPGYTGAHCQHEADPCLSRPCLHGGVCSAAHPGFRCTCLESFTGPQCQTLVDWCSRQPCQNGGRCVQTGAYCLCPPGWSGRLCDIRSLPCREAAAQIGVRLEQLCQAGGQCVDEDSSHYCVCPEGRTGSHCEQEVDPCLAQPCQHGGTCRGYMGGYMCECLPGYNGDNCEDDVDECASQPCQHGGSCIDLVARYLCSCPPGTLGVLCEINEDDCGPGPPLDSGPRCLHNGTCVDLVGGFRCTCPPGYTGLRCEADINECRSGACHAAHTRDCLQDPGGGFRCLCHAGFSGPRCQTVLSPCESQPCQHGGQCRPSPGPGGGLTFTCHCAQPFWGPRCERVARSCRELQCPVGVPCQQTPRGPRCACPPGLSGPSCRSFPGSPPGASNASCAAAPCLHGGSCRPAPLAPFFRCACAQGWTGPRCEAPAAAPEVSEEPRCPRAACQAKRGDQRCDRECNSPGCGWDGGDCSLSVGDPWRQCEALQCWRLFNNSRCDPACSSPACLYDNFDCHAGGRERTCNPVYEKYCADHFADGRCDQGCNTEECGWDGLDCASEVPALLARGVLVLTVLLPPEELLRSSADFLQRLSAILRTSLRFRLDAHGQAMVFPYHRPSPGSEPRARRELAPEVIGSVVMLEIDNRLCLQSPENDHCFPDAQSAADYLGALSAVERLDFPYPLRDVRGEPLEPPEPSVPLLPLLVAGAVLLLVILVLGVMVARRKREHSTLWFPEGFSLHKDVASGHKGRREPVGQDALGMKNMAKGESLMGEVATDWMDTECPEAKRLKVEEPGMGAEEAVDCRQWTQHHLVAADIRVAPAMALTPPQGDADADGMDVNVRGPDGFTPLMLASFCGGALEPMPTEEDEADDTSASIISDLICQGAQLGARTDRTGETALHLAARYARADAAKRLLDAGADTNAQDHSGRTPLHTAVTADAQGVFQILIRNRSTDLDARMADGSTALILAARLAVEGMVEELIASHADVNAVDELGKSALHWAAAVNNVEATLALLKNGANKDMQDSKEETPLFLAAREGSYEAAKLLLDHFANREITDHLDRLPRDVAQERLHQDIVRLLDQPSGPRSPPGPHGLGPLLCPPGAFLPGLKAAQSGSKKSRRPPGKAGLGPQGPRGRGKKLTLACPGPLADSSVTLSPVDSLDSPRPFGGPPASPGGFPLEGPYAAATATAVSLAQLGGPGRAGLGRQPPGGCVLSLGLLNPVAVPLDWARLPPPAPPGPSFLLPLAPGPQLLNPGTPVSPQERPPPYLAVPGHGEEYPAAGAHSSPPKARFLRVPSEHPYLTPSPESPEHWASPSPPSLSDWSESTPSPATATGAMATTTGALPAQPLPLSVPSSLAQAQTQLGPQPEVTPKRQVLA
# Follistatin-related protein 3 (Homo sapiens), sequence (O95633 whole entry, looked up): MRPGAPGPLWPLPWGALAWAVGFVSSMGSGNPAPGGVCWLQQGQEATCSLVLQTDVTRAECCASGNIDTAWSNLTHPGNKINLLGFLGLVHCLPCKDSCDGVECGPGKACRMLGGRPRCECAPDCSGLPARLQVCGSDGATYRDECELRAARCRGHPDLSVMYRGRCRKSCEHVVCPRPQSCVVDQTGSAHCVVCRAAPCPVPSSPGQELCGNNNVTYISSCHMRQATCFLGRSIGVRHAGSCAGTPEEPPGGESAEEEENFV
# Fibroblast growth factor 10 (Homo sapiens), sequence (O15520 whole entry, looked up): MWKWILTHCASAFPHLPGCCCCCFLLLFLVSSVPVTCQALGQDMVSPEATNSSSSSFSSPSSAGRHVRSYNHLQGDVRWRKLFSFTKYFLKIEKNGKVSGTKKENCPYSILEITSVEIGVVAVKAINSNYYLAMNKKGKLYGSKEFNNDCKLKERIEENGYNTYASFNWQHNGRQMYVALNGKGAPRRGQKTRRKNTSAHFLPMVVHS
# Epidermal growth factor receptor (Homo sapiens), sequence (P00533 whole entry, looked up): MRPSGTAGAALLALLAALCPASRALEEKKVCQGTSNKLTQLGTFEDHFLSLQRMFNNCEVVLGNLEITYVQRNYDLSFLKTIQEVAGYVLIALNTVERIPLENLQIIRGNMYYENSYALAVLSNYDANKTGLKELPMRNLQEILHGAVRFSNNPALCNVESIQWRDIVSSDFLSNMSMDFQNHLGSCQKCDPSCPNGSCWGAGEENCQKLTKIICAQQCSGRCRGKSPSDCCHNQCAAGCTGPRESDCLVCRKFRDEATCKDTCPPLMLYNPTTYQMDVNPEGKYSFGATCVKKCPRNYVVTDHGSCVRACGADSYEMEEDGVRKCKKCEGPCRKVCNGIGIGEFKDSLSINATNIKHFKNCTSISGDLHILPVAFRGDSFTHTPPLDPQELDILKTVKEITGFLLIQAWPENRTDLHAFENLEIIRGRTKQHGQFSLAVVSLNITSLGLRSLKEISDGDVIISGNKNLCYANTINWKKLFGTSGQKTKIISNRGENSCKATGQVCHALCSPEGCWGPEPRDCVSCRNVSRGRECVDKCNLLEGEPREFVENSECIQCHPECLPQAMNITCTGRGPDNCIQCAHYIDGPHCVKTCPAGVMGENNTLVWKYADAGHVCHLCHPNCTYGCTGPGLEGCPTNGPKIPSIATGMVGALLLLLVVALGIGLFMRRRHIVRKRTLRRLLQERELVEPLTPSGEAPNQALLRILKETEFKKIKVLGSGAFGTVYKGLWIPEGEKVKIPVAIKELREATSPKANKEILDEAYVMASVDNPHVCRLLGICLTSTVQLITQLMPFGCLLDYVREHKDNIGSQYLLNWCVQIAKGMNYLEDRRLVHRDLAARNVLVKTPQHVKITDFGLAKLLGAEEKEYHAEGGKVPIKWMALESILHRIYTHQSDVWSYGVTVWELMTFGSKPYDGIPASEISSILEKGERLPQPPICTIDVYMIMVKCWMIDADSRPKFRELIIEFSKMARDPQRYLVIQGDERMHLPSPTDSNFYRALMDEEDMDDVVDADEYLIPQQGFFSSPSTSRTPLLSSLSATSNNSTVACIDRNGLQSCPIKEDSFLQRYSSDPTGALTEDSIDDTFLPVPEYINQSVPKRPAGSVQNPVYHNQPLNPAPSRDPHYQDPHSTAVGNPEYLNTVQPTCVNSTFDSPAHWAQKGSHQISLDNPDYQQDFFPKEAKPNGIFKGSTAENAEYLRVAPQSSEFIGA
# Torsin-1A-interacting protein 2 (Homo sapiens), sequence (Q8NFQ8 whole entry, looked up): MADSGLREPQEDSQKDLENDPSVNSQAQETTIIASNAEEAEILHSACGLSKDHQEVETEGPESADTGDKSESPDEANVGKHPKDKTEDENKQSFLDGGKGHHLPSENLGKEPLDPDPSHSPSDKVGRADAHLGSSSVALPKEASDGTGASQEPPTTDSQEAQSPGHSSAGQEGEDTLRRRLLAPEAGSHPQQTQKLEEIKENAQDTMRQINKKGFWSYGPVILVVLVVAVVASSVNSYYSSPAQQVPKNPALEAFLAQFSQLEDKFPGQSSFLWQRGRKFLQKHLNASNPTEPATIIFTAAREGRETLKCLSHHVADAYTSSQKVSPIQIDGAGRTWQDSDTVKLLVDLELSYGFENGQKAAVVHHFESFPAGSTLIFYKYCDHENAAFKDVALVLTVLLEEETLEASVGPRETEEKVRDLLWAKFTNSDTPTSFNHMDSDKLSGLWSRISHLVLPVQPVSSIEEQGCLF
Structure (SMILES),composite z-score [1],z-score [2],z-score [3],z-score [4],composite z-score [5],z-score [6],composite z-score [7],composite z-score [8],composite z-score [9],composite z-score [10],composite z-score [11],composite z-score [12],composite z-score [13],z-score [14],composite z-score [15],composite z-score [16],composite z-score [17],composite z-score [18],composite z-score [19],composite z-score [20]
C[C@@H]1NC(=O)[C@@]23C(=O)N[C@@H](Cc4ccccc4)C2[C@H](C)[C@@]2(C)O[C@H]2C3/C=C/C/C=C\CNC(=O)[C@@H]2CCCN2C1=O (stereo not given in full),-0.422,-0.498 (inactive),-0.409 (inactive),-0.524 (inactive),-0.516,-0.874 (inactive),-0.132,-0.044,-0.526,-0.266,0.685,-0.33,-0.339,-0.0139 (inactive),0.0528,-0.438,-0.0154,-0.165,0.0077,1.35
C=CCNC(=O)[C@@H]1[C@H]2C(=O)O[C@H](c3ccccc3)[C@H](c3ccccc3)N2[C@H](c2ccc(O)cc2)[C@@]12C(=O)N(C(=O)OCCOC)c1ccc(C#CC3(O)CCCCCC3)cc12,-0.14,-0.857 (inactive),0.183 (inactive),-0.26 (inactive),-1.28,1.23 (inactive),0.143,-0.669,-0.904,-0.305,0.482,-0.227,0.854,-0.565 (inactive),-1.72,-1.44,-1.5,-1.45,-1.82,-1.46
C=C(/C(=C/C[C@H](OC(C)=O)c1ccccc1OCCO)c1cc(C(=O)OC)ccc1OC)C(C)C,0.617,0.946 (inactive),-1.2 (inactive),-0.376 (inactive),1.04,1.18 (inactive),-0.141,0.295,-0.189,0.509,1.64,-0.15,-0.192,-0.736 (inactive),0.634,-0.122,-0.167,0.0218,-0.0716,0.721
CC=CC(O)C1C=CC2C(=O)N(c3ccccc3)C(=O)C2N1Nc1ccccc1F (stereo not given),0.841,-0.0071 (inactive),1.4 (inactive),0.741 (inactive),3.08,-0.463 (inactive),0.535,-0.592,-0.411,0.312,0.32,1.24,0.76,0.095 (inactive),0.169,-0.352,0.114,-0.0808,0.0324,1.21
C=CC[C@]1(C(=O)NCCN2CCOCC2)N=C(c2ccc(OCCCO)cc2)O[C@H]1c1ccccc1CN=[N+]=[N-],1.4,-0.0011 (inactive),-1.77 (inactive),-0.744 (inactive),1.64,1.23 (inactive),0.298,0.641,-1.35,0.159,0.817,0.96,0.723,0.346 (inactive),1.2,0.703,0.409,-0.0125,1.54,1.57
C=C[C@@H](OC)[C@H](OC(=O)Nc1ccc(SC)cc1)c1ccc(O)c(F)c1,1.56,1.05 (inactive),0.123 (inactive),1.65 (inactive),2.58,0.374 (inactive),-0.0654,0.808,0.185,-0.126,1.2,-0.0849,0.293,-1.17 (inactive),0.588,0.288,-0.198,0.213,0.19,0.312
O=C1NC(=O)C2C1C=CC(C(O)c1cccc3ccccc13)N2Nc1ccc(Cl)cc1Cl (stereo not given),0.811,-1.94 (inactive),-0.615 (inactive),2.56 (inactive),3.04,-1.43 (inactive),0.162,-0.339,1.04,0.131,0.477,0.911,1.16,1.02 (inactive),0.46,0.267,-0.459,0.0589,-1.03,1.01
COCCOC(=O)N1C(=O)[C@@]2(c3cc(C#CC4=CCCCC4)ccc31)[C@H](C(N)=O)[C@H]1C(=O)O[C@H](c3ccccc3)[C@H](c3ccccc3)N1[C@@H]2c1ccccc1OCCO,1.54,0.908 (inactive),0.0645 (inactive),1.99 (inactive),2.75,-0.0839 (inactive),-0.0028,0.551,1.11,-0.0056,1.46,0.195,0.367,-1.88 (inactive),1.24,1.32,0.32,0.733,0.707,0.455
COc1ccccc1CN1C(=O)c2ccccc2[C@](Cc2ccccc2I)(C(=O)NCC(F)(F)F)[C@@H]1c1ccc(CO)cc1,1.55,-0.23 (inactive),-0.503 (inactive),0.0879 (inactive),3.22,-1.13 (inactive),0.126,0.576,0.872,0.0024,1.31,0.984,0.854,0.377 (inactive),0.7,1.29,-0.24,1.1,-0.532,0.513
C=C(CCCC)/C(=C/C[C@@H](OC(=O)c1ccncc1)c1ccccc1OCCO)c1cnc2ccccc2c1,1.55,-0.868 (inactive),-1.2 (inactive),1.65 (inactive),1.26,0.514 (inactive),-0.127,1.9,1.05,-0.0028,1.26,0.276,0.178,1.03 (inactive),1.44,1.15,1.02,1.33,0.736,1.69
